The values that follow come from PubChem BioAssay AID2314 (National Center for Advancing Translational Sciences (NCATS), 2010).

Structures are written as SMILES. In all, about 300,000 compounds went through this assay and about 37,000 (12%) were called active. Rule as the data show it: active = max response mostly above about 13% (no sharp cut-off); inactive = mostly below about 14%. For the sample, actives were picked, then their nearest neighbours and some compounds at random.

A short description of the assay: Cycloheximide Counterscreen for Small Molecule Inhibitors of Shiga Toxin. Also: read at 38.3 µM for the half of the compounds with a filed dose; 0% is about no effect. The conditions noted are these: cell reporter, cycloheximide protein synthesis inhibition counterscreen; hits give high values. On the technique in general: Counterscreens check selectivity or assay interference.
In the case of `O=C(c1cccc([N+](=O)[O-])c1)N1CCN(Cc2ccccc2)CC1`, the max response is -6.89% (inactive).

Turning to `CCCCCC(=O)NC(=S)NNC(=O)c1ccc([N+](=O)[O-])cc1`, the max response is 0.94% (inactive). As for `NS(=O)(=O)c1ccc2nc(NC(=O)CS(=O)(=O)c3ccc(F)cc3)sc2c1`, the figure is 1.51% (inactive); as for `COc1ccc(C(=O)CCC(=O)Nc2cccnc2)c(OC)c1`, -5.23% (inactive). With `COc1ccc(C(C(=O)NCc2ccccc2)N(Cc2cccs2)C(=O)c2cnccn2)cc1` (stereo not drawn) the figure was 0.798% (inactive); with `N#Cc1c(-c2cccs2)nc(SCC(=O)c2ccc(Br)cc2)[nH]c1=O`, 2.73% (inactive).

As to `COc1ccc(OC)c(CNC(=O)c2cc(=O)[nH]c3ccc(S(=O)(=O)N4CCCC4)cc23)c1`, the max response is 11.5% (inactive).

On to `Cc1cc(N/N=C\c2ccc(Br)cc2)nc(-n2nc(C)cc2C)n1`, for which the max response was -2.43% (inactive). In the case of `CC(NC(=O)C(=O)NN=C1CCC(C(C)(C)C)CC1)c1ccccc1` (stereo not drawn), the max response was 1.38% (inactive). With `Cc1ccc2cc(/C=N/NC(=O)[C@@H]3CCCN3)c(Cl)nc2c1` the figure was 12.2% (inactive). With `CCOC(=O)c1c(N)nn(C(=O)c2ccccc2)c1-c1ccccc1` the figure was -1.7% (inactive). As to `Cc1cccc(N2C(=O)SC(SC(=Nc3ccccc3)Nc3ccccc3)C2=O)c1` (stereo not drawn), the max response was 50% (active).

As for `CC(C)C(NC(=O)c1ccc(Cl)cc1)C(=O)O` (stereo not drawn), the max response is -2.96% (inactive). As for `O=C(N/N=C/c1c(O)n(C2CC2)c(=S)[nH]c1=O)c1ccccc1Cl`, the figure is 19.5% (active).

As for `CCCCOC(=O)c1ccc(NC(c2ccc(C)cc2)P(=O)(OC)OC)cc1` (stereo not drawn), the max response is -2.29% (inactive).

Take `COc1ccc([N+](=O)[O-])cc1-c1nc2ccccc2nc1-c1ccccc1`: the max response is -2.38% (inactive). As for `COc1cccc2sc(Nc3nc(C)c(C(C)=O)s3)nc12`, the figure is 16.2% (active); as for `COc1ccccc1N1CCN(S(=O)(=O)c2ccc3c(c2)NC(=O)CS3)CC1`, 5.75% (inactive). As for `CCCCCOC(=O)NCCOC(=O)Nc1ccc(C(=O)OCC)cc1`, the figure is -1.37% (inactive); as for `O=C(NC1CCCC1)C(NS(=O)(=O)c1ccc(Br)s1)c1ccccc1` (stereo not drawn), 7.24% (inactive); as for `CCOC(=O)c1c(CN(C)C)n(-c2ccccc2)c2cc(Br)c(O)cc12`, -1.63% (inactive).

Regarding `O=C(NCC1CCCO1)C1CCN(C2CCN(C(=O)C3CCCCC3)CC2)CC1` (stereo not drawn), the max response is -2.3% (inactive). As to `O=C(Cc1csc(Nc2nc(=S)[nH]c3ccccc23)n1)NCCCN1CCN(c2cccc(Cl)c2)CC1`, the max response is 1.69% (inactive). As for `CN(C)CCn1c(=S)[nH]c2ccc(Cl)cc2c1=O`, the figure is -5.79% (inactive). As for `COc1ccc(-n2nc3c(N4CCC(C(=O)NCc5ccccc5)CC4)nnc(C)c3c2C)cc1`, the figure is -13.3% (inactive).

As for `CCN(CC)c1ccc(/C=N/Nc2nc(C)cc(=O)[nH]2)cc1`, the max response was 1.51% (inactive). As for `Cc1ccc(S(=O)(=O)Oc2ccc(/C=N/NC(=O)c3ccncc3)cc2)cc1`, the figure is 6.52% (inactive); as for `COc1ccc2nc(NC(=O)[C@@H]3CCCN3C(=O)c3cccs3)sc2c1`, 15.2% (active); as for `COc1ccc(CCNc2nc(C)cc(C)n2)cc1OC`, -4.51% (inactive). As to `Cc1ccc(NC(=S)NC2CCCC2)cc1`, the max response was 26.6% (active). With `O=C(NC(=S)NC1CCS(=O)(=O)C1)c1cccc([N+](=O)[O-])c1` (stereo not drawn) the figure was -1.9% (inactive); with `Cc1nnc(NC(=O)CCCOc2ccccc2)s1`, -3.73% (inactive); with `CCOC(=O)C1(Cc2ccc(Cl)cc2)CCN(C(C)CCn2cccn2)CC1` (stereo not drawn), -3.1% (inactive). With `CC(CC(=O)O)C(=O)c1ccc(Cl)c([N+](=O)[O-])c1` (stereo not drawn), the max response is -0.656% (inactive).

As for `COc1ccc(C)cc1NC(=O)CSc1nc(SC)ns1`, the max response is 10.3% (inactive).

Turning to `Cc1cc(=O)n2nc(N3CCC(C(=O)Nc4c(F)c(F)c(F)c(F)c4F)CC3)sc2n1`, the max response is 4.09% (inactive).

Turning to `COC(=O)c1sccc1N/N=C(\C)c1ccc(F)c(Cl)c1`, the max response was 7.97% (inactive). `CC(C)C[C@@H](NC(=O)[C@H]1CCCN1C(=O)Cc1ccccc1)C(N)=O`: the max response is 8.92% (inactive). As for `O=c1[nH]c(=S)[nH]c2[nH]c(=S)[nH]c12`, the figure is -3.22% (inactive); as for `CCn1cc(C(=O)NCCO)c(=O)c2cc(F)c(N3CCN(C)CC3)cc21`, 1.78% (inactive); as for `CCCc1cc(=O)n2[nH]c(C)c(-c3ccc(Cl)cc3)c2n1`, -2.56% (inactive). As to `O=C(NC(Cc1ccccc1)C(=O)O)/C(=C\c1ccccc1)NC(=O)c1ccco1` (stereo not drawn), the max response was -3.05% (inactive).

For the compound `CCCCNC(=O)C1CCC(=O)N1CCc1ccccc1` (stereo not drawn), the max response is -3.51% (inactive). `NC(=NC(=O)c1ccccc1)N1CCOCC1`: the max response was -1.9% (inactive). With `CCOC(=O)C1CCCN(C(=O)COc2ccc(N(C)S(=O)(=O)c3ccc(C)cc3)cc2)C1` (stereo not drawn) the figure was -3.78% (inactive); with `COc1ccc(/C=C/C(=O)Nc2cccnc2)cc1OC`, 19.5% (active); with `CCN(CC)CCCNC(=O)c1cc2c(=O)[nH]c3ccc(C)cc3c2s1`, 0.225% (inactive).

For the compound `COc1cccc(-c2nc(CS(=O)CC(=O)NCc3ccc(F)cc3)c(C)o2)c1` (stereo not drawn), the max response was -2.32% (inactive). With `CNC(=S)N/N=C/c1ccc(N2CCOCC2)s1` the figure was 13.7% (inactive).

With `COC(=O)c1ccc(NC(=O)CSc2nc(N)c(NC(=O)c3ccc(Br)o3)c(=O)[nH]2)cc1`, the max response was 9.86% (inactive). With `Cc1ccc2c(C)c(C(=O)N(C)CCC3CCCCO3)oc2c1C` (stereo not drawn) the figure was 17.8% (inactive).

With `COc1ccccc1-n1nnnc1S(=O)(=O)Cc1ccc(Cl)cc1`, the max response was 16.8% (active). Regarding `COc1ccc(OCCCON2C(=O)c3ccccc3C2=O)cc1`, the max response is -3.07% (inactive). Consider `Cc1nn(CC(=O)Nc2nc3ccccc3s2)c(C)c1[N+](=O)[O-]`, for which the max response is 16.7% (inactive).

For `CCN(CC)c1ccc2cc(C(N)=O)/c(=N\NC(=O)c3ccncc3)oc2c1`, the max response is 5.35% (inactive). `COc1ccc(Nc2cc(=O)oc3ccccc23)cc1`: the max response is -1.7% (inactive). For `O=C(N/N=C/c1ccccc1O)C1CCCC1`, the max response was 28% (active).

Consider `O=C(OCC(=O)N1CCN(C(=O)c2ccco2)CC1)c1ccccc1Cc1ccccc1`, for which the max response was 34.9% (inactive). As to `CCOC(=O)c1cc(OC(=O)c2ccccc2Cl)n(-c2ccccc2)n1`, the max response is 28.5% (inactive). With `Cc1cc(C)c(C#N)c(SCc2ccccc2C(=O)O)n1` the figure was -3.7% (inactive); with `CCOc1cccc(/C=C/c2ccc3ccccc3n2)c1OC(C)=O`, 25.2% (active). As for `Cc1ccc(S(=O)(=O)NC(=O)Nc2nc(-c3ccc(F)c(F)c3)cs2)cc1`, the figure is 19.2% (active). With `COC(=O)c1cc2c(ccn2C)n1C` the figure was -8.1% (inactive).
